The structures appear in SMILES notation. Results filed as inconclusive are left out. Unmarked numbers belong to inactive results. Activity calls are given as the source filed them. Calls come from the whole dose curve; as a rule, active = well fitted curve in the direction sought with a large enough effect in the repeat runs; inconclusive = weak or mixed curves; inactive = no such curve, though single readings can be large; an effect the other way counts as inactive or inconclusive.
% is set by controls: 0 for no effect and ±100 for the full control effect.

The nature of one assay: qHTS RealTime-Glo MT Cell Viability Assay in HepG2 cells - 8 hour (AID 1224873). Note: nearly all actives have a fitted effect of over 55% in size. The conditions noted are these: RealTime-Glo luminescence; series mostly up to 76.8 µM. In short, it runs like this: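 HepG2 cells (600/well) mixed with RealTime-Glo MT reagent, settled 5 h at 37 C/5% CO2 before compound addition. Nonlytic NanoLuc luminescence from viable-cell prosubstrate reduction read repeatedly during 40 h treatment at 37 C.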
(In general: Quantitative high-throughput screening tests each substance at several concentrations.)
As to `C=CC(C)(O)CCCC(C)CCCC(C)CCCC(C)C` (stereo unspecified), the Potency result is “inactive”.

Turning to `CN1C(=O)CC(C)(c2ccccc2)C1=O` (stereo unspecified), the Potency entry is “inactive”.

On to `C[C@]12CCC(=O)C=C1C=C[C@@H]1[C@@H]2CC[C@@]2(C)[C@H]1CC[C@@]21CCC(=O)O1`, for which the Potency result was “inactive”.

With `Cc1occc1C(=O)Nc1ccc(C(=O)N2CCC(F)(F)/C(=C\C(=O)N3CCC(N4CCCCC4)CC3)c3ccccc32)cc1`, the Potency entry is “inactive”.

Consider `CC(=O)[C@H]1CC[C@H]2[C@@H]3C[C@H](C)C4=CC(=O)CC[C@]4(C)[C@H]3[C@@H](O)C[C@]12C`, for which the Potency result was “inactive”.

`O=S1OCCO1`: the Potency entry is “inactive”.

Consider `C1COCO1`, for which the Potency entry is “inactive”.

Take `COc1cc2[nH]c(=O)[nH]c(=O)c2cc1OC`: the Potency entry is “inactive”.

A short description of another assay: qHTS RealTime-Glo MT Cell Viability Assay in HEK293 cells - 40 hour (AID 1224874). Note: nearly all actives have a fitted effect of over 50% in size. Note: potency is the fitted concentration of half-maximal effect. The conditions noted are these: RealTime-Glo luminescence; max response: active compounds read low. In short, it runs like this: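 Tox21 screen in HEK293 using RealTime-Glo MT chemistry, with cells and reagent co-dispensed. Luminescence proportional to viable cell number was captured at intervals during 40 h compound exposure at 37 C.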
For `CNC(=O)N(c1ccccc1)c1ccccc1`, the max response is 10.9%.

For the compound `CC1(C)C(=O)N(Br)C(=O)N1Cl`, the max response was 8.13%.

In the case of `CCCCCCCCSCCO`, the max response was 0.336%.

As to `CC#N`, the max response was 1.57%.

Take `NC(=O)Nc1ccc(Cl)cc1`: the max response is -8.17%.

With `OC/C(Br)=C(\Br)CO`, the max response was 0.37%.

Turning to `CC1=CC(=O)CC(C)(C)C1(O)/C=C/C(C)=C\C(=O)O` (stereo unspecified), the max response is 8.54%.

`CCCOC(=O)c1ccc(N)cc1`: the max response was -15%.

As for `CCCCC(CC)CNCC(CC)CCCC` (stereo unspecified), the max response was 8.85%.

As for `O=C(CCC1CCN(Cc2ccccc2)CC1)c1ccc2c(c1)NCCCC2`, the Potency was 9.52 µM (active).

For `COC(=O)c1cc(Cl)ccc1NS(=O)(=O)C(F)(F)F`, the max response is 2.62%.

Regarding `CC(=O)CC(c1ccc([N+](=O)[O-])cc1)c1c(O)c2ccccc2oc1=O` (stereo unspecified), the max response was -4.65%.

`CCOC(=O)c1ccccc1OC`: the max response was -4.86%.

With `c1cnc2c(n1)CCCC2`, the max response is 1.7%.

Turning to `CO[C@H]1O[C@H](CO)[C@@H](O)[C@H](O)[C@H]1O`, the max response is 5.92%.

As for `O=C(/C=C/c1ccccc1)OCCCc1ccccc1`, the max response is -1.1%.

For the compound `C=CCCCCCCCCCCCCCCCC`, the max response is -5.15%.

`CCCCC(=O)O[C@]1(C(=O)CO)CC[C@H]2[C@@H]3CCC4=CC(=O)CC[C@]4(C)[C@H]3[C@@H](O)C[C@@]21C`: the max response is -24%.

For the compound `NC(=O)N(O)[C@@H]1C=C[C@H](Oc2cccc(Oc3ccc(F)cc3)c2)C1`, the Potency was 19.5 µM (active).

With `CC1CC(O)CC(C)(C)C1` (stereo unspecified), the max response is -3.83%.

For `N#C[C@@H]1C[C@@H]2C[C@@H]2N1C(=O)[C@@H](N)C12CC3CC(CC(O)(C3)C1)C2`, the max response was 10.4%.

Turning to `O=Cc1c(Cl)cccc1Cl`, the max response is -15.3%.

For the compound `CC1(C)O[C@@H]2C[C@H]3[C@@H]4CCC5=CC(=O)C=C[C@]5(C)[C@H]4[C@@H](O)C[C@]3(C)[C@]2(C(=O)CO)O1`, the max response was -1.67%.

As for `CCCCCCCCCCCCCCCCBr`, the max response was 4.08%.

For the compound `CCCCCCOC(=O)C(C)C`, the max response is 6.06%.

`COC(=O)c1cc(S(N)(=O)=O)ccc1OC`: the max response is 7.1%.

Regarding `C=CC(C)(O)CCCC(C)CCCC(C)CCCC(C)C` (stereo unspecified), the max response was 6.13%.

As for `CN1C(=O)CC(C)(c2ccccc2)C1=O` (stereo unspecified), the max response was -3.29%.

For `C[C@]12CCC(=O)C=C1C=C[C@@H]1[C@@H]2CC[C@@]2(C)[C@H]1CC[C@@]21CCC(=O)O1`, the max response was -25.7%.

As to `Cc1occc1C(=O)Nc1ccc(C(=O)N2CCC(F)(F)/C(=C\C(=O)N3CCC(N4CCCCC4)CC3)c3ccccc32)cc1`, the Potency is 6.83 µM (active).

For `CCCC1C(CC)=CC(CC)=CN1c1ccccc1` (stereo unspecified), the Potency is 13.8 µM (active).

Consider `C=CC(=C)CCCC(C)(C)OC(C)=O`, for which the max response was -7.82%.

As to `O=S1OCCO1`, the max response was 21%.

In the case of `C1COCO1`, the max response is -1.05%.

For `CC(=O)Nc1ccccc1C`, the max response is 1.18%.

Consider `COc1cc2[nH]c(=O)[nH]c(=O)c2cc1OC`, for which the max response is 1.95%.

On to `N#C/C(=C1/SC[C@@H](c2ccc(Cl)cc2Cl)S1)n1ccnc1`, for which the max response is -23.1%.

A short description of another assay: A CellTox Green Cytotoxicity Assay to monitor cytotoxicity in HEK293 cells - 24 hour (AID 1224875). Note: nearly all actives have a fitted effect of over 45% in size. The conditions noted are these: CellTox Green fluorescence; series mostly up to 76.8 µM. In short, it runs like this:
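Seeding of HEK293 cells together with cytotoxicity dye preceded a 5 h incubation at 37 C/5% CO2. Test compounds in DMSO were then added and fluorescence monitored across 40 h.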
Regarding `CNC(=O)N(c1ccccc1)c1ccccc1`, the Potency result was “inactive”.

Consider `CC1(C)C(=O)N(Br)C(=O)N1Cl`, for which the Potency entry was “inactive”.

On to `CCCCCCCCSCCO`, for which the Potency result was “inactive”.

On to `CC#N`, for which the Potency result is “inactive”.

As for `NC(=O)Nc1ccc(Cl)cc1`, the Potency entry was “inactive”.

With `CC1=CC(=O)CC(C)(C)C1(O)/C=C/C(C)=C\C(=O)O` (stereo unspecified), the Potency entry is “inactive”.

As to `CCCOC(=O)c1ccc(N)cc1`, the Potency result is “inactive”.

Regarding `O=C(CCC1CCN(Cc2ccccc2)CC1)c1ccc2c(c1)NCCCC2`, the Potency result is “inactive”.

On to `CC(=O)OCC(=O)[C@H]1CC[C@H]2[C@@H]3CCC4=CC(=O)CC[C@]4(C)[C@H]3CC[C@]12C`, for which the Potency entry is “inactive”.

For `COC(=O)c1cc(Cl)ccc1NS(=O)(=O)C(F)(F)F`, the Potency result was “inactive”.

For `CCOC(=O)c1ccccc1OC`, the Potency entry is “inactive”.

Regarding `O=C(/C=C/c1ccccc1)OCCCc1ccccc1`, the Potency result was “inactive”.

With `C=CCCCCCCCCCCCCCCCC`, the activity change was -1.9% [at 6.97 µM, active compounds read high].

For `CCCCC(=O)O[C@]1(C(=O)CO)CC[C@H]2[C@@H]3CCC4=CC(=O)CC[C@]4(C)[C@H]3[C@@H](O)C[C@@]21C`, the Potency result is “inactive”.

For `CC1CC(O)CC(C)(C)C1` (stereo unspecified), the Potency result was “inactive”.

In the case of `N#C[C@@H]1C[C@@H]2C[C@@H]2N1C(=O)[C@@H](N)C12CC3CC(CC(O)(C3)C1)C2`, the Potency entry is “inactive”.

In the case of `O=Cc1c(Cl)cccc1Cl`, the Potency result is “inactive”.

Turning to `CC1(C)O[C@@H]2C[C@H]3[C@@H]4CCC5=CC(=O)C=C[C@]5(C)[C@H]4[C@@H](O)C[C@]3(C)[C@]2(C(=O)CO)O1`, the Potency result was “inactive”.

For `CCCCCCCCCCCCCCCCBr`, the activity change was 2.71% [at 15.8 µM, active compounds read high].

For the compound `CCCCCCOC(=O)C(C)C`, the Potency result was “inactive”.

On to `COC(=O)c1cc(S(N)(=O)=O)ccc1OC`, for which the Potency entry was “inactive”.

Take `C=CC(C)(O)CCCC(C)CCCC(C)CCCC(C)C` (stereo unspecified): the Potency result was “inactive”.

Consider `CN1C(=O)CC(C)(c2ccccc2)C1=O` (stereo unspecified), for which the Potency result is “inactive”.

As for `Cc1occc1C(=O)Nc1ccc(C(=O)N2CCC(F)(F)/C(=C\C(=O)N3CCC(N4CCCCC4)CC3)c3ccccc32)cc1`, the Potency result was “inactive”.

On to `CCCC1C(CC)=CC(CC)=CN1c1ccccc1` (stereo unspecified), for which the Potency entry is “inactive”.

Regarding `CC(=O)[C@H]1CC[C@H]2[C@@H]3C[C@H](C)C4=CC(=O)CC[C@]4(C)[C@H]3[C@@H](O)C[C@]12C`, the Potency result is “inactive”.

Turning to `C=CC(=C)CCCC(C)(C)OC(C)=O`, the Potency result is “inactive”.

Take `O=S1OCCO1`: the Potency entry was “inactive”.

With `CC(=O)Nc1ccccc1C`, the Potency result is “inactive”.

For `COc1cc2[nH]c(=O)[nH]c(=O)c2cc1OC`, the Potency result is “inactive”.

With `N#C/C(=C1/SC[C@@H](c2ccc(Cl)cc2Cl)S1)n1ccnc1`, the Potency entry was “inactive”.

The record behind these values is PubChem BioAssay (Tox21).
